VP16 counter = inhibits Gal4-VP16 luciferase reporter, ROR gamma counter-screen; Drosophila S2 Gal4-VP16 UAS-luciferase, luminescence, 20 h; AID 2546; Potency, µM (top dose mostly 53.6 µM), hits mostly inhibitors; 3.5% of 310,000 active;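 note: Gal4-VP16 expression switched on by copper sulfate through the metallothionein promoter; nearly all actives have a fitted effect of over 50% in size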
TDP1 cell CPT = growth inhibition of DT40 Tdp1-/-;hTDP1 cells with camptothecin (screen for TDP1 inhibitors). chicken DT40 Tdp1-/-;hTDP1 cells + 20 nM CPT, ATP luminescence, 48 h. Potency, µM (doses to about 46.2 µM), actives largely listed as inhibitors. 12% of 420,000 active. AID 686979; note: nearly all actives have a fitted effect of over 55% in size
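Cell growth measured by CellTiter-Glo luminescence after a minimum 48 h, 37 C compound exposure with 20 nM CPT in Tdp1-knockout DT40 cells stably expressing hTDP1, seeded 400/well; qHTS titration format.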
DT40 TDP1 no CPT = qHTS for Inhibitors of human tyrosyl-DNA phosphodiesterase 1 (TDP1): qHTS in cells in absence of CPT; DT40 Tdp1-/- hTDP1 cells, no CPT, ATP luminescence, 48 h; Potency, µM (doses to about 46.2 µM), actives largely listed as inhibitors; 15% of 420,000 active; AID 686978, 2013; note: nearly all actives have a fitted effect of over 55% in size
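No-CPT arm: Tdp1-/-;hTDP1 DT40 cells (400/well) plus compounds, incubated ≥48 hr at 37 °C. Readout CellTiter-Glo luminescence.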
RORgamma inh = blocks mouse ROR gamma transcriptional activity. Potency, µM (top dose mostly 53.6 µM), most hits filed as inhibitors. Drosophila S2 Gal4-RORgamma UAS-luciferase reporter, 20 h. AID 2551. 5.4% of 310,000 active; note: nearly all actives have a fitted effect of over 60% in size
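Luminescence from a UAS-regulated Photinus luciferase reporter in stably transfected Drosophila Schneider cells is measured; decreased signal marks ROR gamma inhibition. Fusion expression is induced by 700 uM copper sulfate for 20 hr.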
TDP1 inh = TDP1 (human) enzyme inhibition. Q9NUW8. recombinant TDP1, AlphaScreen DNA substrate cleavage. Potency, µM (series often up to 130 µM), usual class: inhibitors. 0.28% of 350,000 active; note: nearly all actives have a fitted effect of over 40% in size
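Steps: enzyme plus compound, 15 min RT; add biotin/phosphotyrosine-FITC oligonucleotide (15 nM final), react 5 min; add donor/acceptor beads (10 ug/ml final), 10 min; read AlphaScreen. Tdp1 at 1 nM final.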
Hits are given with their value; n = inactive; u = inconclusive; x = no result shown; [ ] = dose if it differs, or a comment. Compounds with a hit are over-represented: about 19% of the library has one in this group of screens. Calls come from the whole dose curve; as a rule, active = well fitted curve in the direction sought with a large enough effect; inconclusive = small, poorly fitted or top-dose-only effect, or another doubt; inactive = no such curve, though single readings can be large; an effect the other way counts as inactive or inconclusive.

SMILES	VP16 counter	TDP1 cell CPT	DT40 TDP1 no CPT	RORgamma inh	TDP1 inh
N#Cc1ccc(-c2nnnn2-c2ccc3c(c2)OCO3)cc1	n	n	n	n	n
Clc1ccc(CN2CCN(c3ncnc4scc(-c5cccs5)c34)CC2)cc1	n	13µM	16µM	n	n
Cc1ccc(C)c(NC(=O)c2cc(S(=O)(=O)NCCC3=CCCCC3)ccc2F)c1	x	u	21µM	x	n
CCC(C)NC(=O)c1sc2nc(C)c(C(=O)Nc3ccc(C)cc3C)c(-c3ccc(NC(C)=O)cc3)c2c1N (stereo not drawn)	x	20.6µM	u	x	n[12.3 µM]
O=C1CCCC(=O)N1c1ccc(NCCOCCO)c([N+](=O)[O-])c1	n	n	u	n	n
CC(SC1=Nc2ccccc2C2CC=NN12)C(=O)NC1(C#N)CCCCC1 (stereo not drawn)	x	12µM	23µM	x	n
Cc1ccc(S(=O)(=O)C2(C(=O)NCc3ccc4c(c3)OCO4)CC2)cc1	n	u	18µM	n	n
CCn1cc[n+](C)c1P(c1ccccc1)c1ccccc1	u	0.651µM	0.013µM	u	n
O=C(COC(=O)c1ccc(O)cc1O)Nc1ccc2c(c1)OCCO2	x	9.2µM	9.2µM	x	n
N#Cc1c(NC(=O)C(=O)NCCCN2CCOCC2)sc2c1CCCC2	n	n	n	n	n
COc1ccccc1CCNC(=O)c1cc(C2CC2)nc2c1cnn2C(C)C	x	u	23µM	x	n
O=Cc1[nH]c2ccccc2c1N(C(=O)CCl)c1ccccc1	n	10µM	15µM	n	n
CCOC(=O)c1c(NC(=O)COC(=O)CCOc2ccccc2C)sc(C(=O)NC)c1C	x	23µM	u	x	x
O=C(NCCc1ccccc1)C(=O)NN=C1CCCC1	n	u	n	n	n
Cc1ccc(NC(=O)CSc2n[nH]c(-c3ccco3)n2)c(C)c1	n	n	n	n	n
COCCn1c(=O)sc2ccccc2c1=O	n	20.6µM	u	n	n
COc1ccc(CNS(=O)(=O)CCNCc2ccccc2OC)cc1	x	n	n	x	x
COc1cccc(N2CCN(S(=O)(=O)c3ccc(-c4cnc(C5CC5)o4)cc3)CC2)c1	n	n	n	u	n
O=[N+]([O-])c1ccccc1S(=O)(=O)NCc1cccnc1	n	8.91µM	20.6µM	n	n
COc1ccc(Cn2c(C)ccc2C)cc1	n	n	n	n	n
O=C(Oc1ccc(OC(=O)C2CCC2)cc1)C1CCC1	22.4µM	u	23.1µM	11.2µM	u
CCOc1ccc(NC(=O)CN2C(=O)NC3(CCCC3)C2=O)cc1S(=O)(=O)N1CCCCC1	x	n	n	x	n
CCOc1ccc2nc(N3CCN(C(=O)CS(=O)(=O)c4ccc(F)cc4)CC3)sc2c1	x	15µM	16µM	x	n
CCCN1CCC(NC(=O)C2CCN(C(C)=O)CC2)CC1	n	n	n	n	x
CCOC(=O)C(=CNc1cc(OC)ccc1-n1cccc1)C(=O)OCC	n	u	20.6µM	n	n
SMILES	VP16 counter	TDP1 cell CPT	DT40 TDP1 no CPT	RORgamma inh	TDP1 inh
CNC(=S)N(CCc1c(C)[nH]c2ccc(OC)cc12)Cc1cc(OC)c(OC)c(OC)c1	n	n	u	n	n
Cc1c2cnccc2c(C)c2c1c1ccccc1n2CCOC(=O)c1ccccc1	x	u	11µM	x	x
COc1cccc(NC(=O)CSCn2nnc3c(=O)[nH]c(Cc4ccc(F)cc4)nc32)c1	x	n	4.1µM	x	n
COc1ccc(NS(=O)(=O)c2ccc3c(c2)[C@H]2C=CC[C@H]2[C@@H](c2ccc(C(=O)O)cc2)N3)cc1	n	u	u	n	x
COc1ccc(N2CCN(C(=O)CN3C(=O)NC(c4ccc(OC)cc4)(c4ccc(OC)cc4)C3=O)CC2)cc1	n	u	u	n	n
CCOC(=O)Nc1nc2ccccc2s1	n	n	n	n	n
CC(=O)C1=C(O)C(=O)N(CCN2CCOCC2)C1c1ccc(N(C)C)cc1 (stereo not drawn)	x	n	n	x	x

Source: PubChem BioAssay (National Center for Advancing Translational Sciences (NCATS))
